What all share (assay): PBM; 200 nM protein, PBS
What all share (conditions): dsDNA, one strand shown

Test [1] has as its target T1, VENTX (Homo sapiens, UniProt O95231 78-163, R121Q).
T1 sequence: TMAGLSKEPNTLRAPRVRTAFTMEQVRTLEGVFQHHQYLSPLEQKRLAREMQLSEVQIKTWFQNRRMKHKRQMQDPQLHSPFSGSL

The target in test [2] is T2, VENTX (Homo sapiens, UniProt O95231 78-163).
T2 sequence: T1 sequence with Q44R

The target of test [3] is T3, VENTX (Homo sapiens, UniProt O95231 78-163, Y115F).
T3 sequence: T1 sequence with Y38F, Q44R

For test [4], the target named is HOXC10 (Homo sapiens, UniProt Q9NYD6 254-340).
Sequence of HOXC10 (Homo sapiens, UniProt Q9NYD6 254-340) (Q9NYD6 254-340): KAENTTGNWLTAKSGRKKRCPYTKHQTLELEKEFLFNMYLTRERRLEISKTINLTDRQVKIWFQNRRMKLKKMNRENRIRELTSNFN
In test [5] the target is ALX1 (Homo sapiens, UniProt Q15699 118-204, L144V).
Sequence of ALX1 (Homo sapiens, UniProt Q15699 118-204, L144V) (Q15699 118-204 L144V): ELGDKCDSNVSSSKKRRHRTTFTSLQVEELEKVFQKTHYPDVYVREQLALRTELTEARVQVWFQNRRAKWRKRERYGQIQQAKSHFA
In test [6] the target is ALX3 (Homo sapiens, UniProt O95076 139-225, N203Q).
Sequence of ALX3 (Homo sapiens, UniProt O95076 139-225, N203Q) (O95076 139-225 N203Q): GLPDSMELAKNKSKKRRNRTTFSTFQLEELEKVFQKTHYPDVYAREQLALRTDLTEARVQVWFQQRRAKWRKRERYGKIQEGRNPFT
For test [7], the target named is ALX1 (Homo sapiens, UniProt Q15699 118-204, L144R).
Sequence of ALX1 (Homo sapiens, UniProt Q15699 118-204, L144R) (Q15699 118-204 L144R): as the sequence (Q15699 118-204 L144V) above, with V27R counted along it
Test [8] concerns the target HOXC10 (Homo sapiens, UniProt Q9NYD6 254-340, K271E).
For test [9], the target named is ALX3 (Homo sapiens, UniProt O95076 139-225).
Sequence of ALX3 (Homo sapiens, UniProt O95076 139-225) (O95076 139-225): as the sequence (O95076 139-225 N203Q) above, with Q65N counted along it
The target in test [10] is ALX3 (Homo sapiens, UniProt O95076 139-225, L168Q).
Sequence of ALX3 (Homo sapiens, UniProt O95076 139-225, L168Q) (O95076 139-225 L168Q): as the sequence (O95076 139-225 N203Q) above, with L30Q, Q65N counted along it
Test [11] deals with ALX3 (Homo sapiens, UniProt O95076 139-225, L168V).
Sequence of ALX3 (Homo sapiens, UniProt O95076 139-225, L168V) (O95076 139-225 L168V): as the sequence (O95076 139-225 N203Q) above, with L30V, Q65N counted along it
Test [12] concerns the target ALX1 (Homo sapiens, UniProt Q15699 118-204).
Test [13] has as its target ALX3 (Homo sapiens, UniProt O95076 139-225, N203S).
The target of test [14] is HOXA7 (Homo sapiens, UniProt P31268 116-202).
Sequence of HOXA7 (Homo sapiens, UniProt P31268 116-202) (P31268 116-202): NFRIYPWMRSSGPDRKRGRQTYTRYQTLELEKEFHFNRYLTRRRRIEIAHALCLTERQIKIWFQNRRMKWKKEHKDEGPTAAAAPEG
In test [15] the target is HOXB6 (Homo sapiens, UniProt P17509 132-218, K202E).
Sequence of HOXB6 (Homo sapiens, UniProt P17509 132-218, K202E) (P17509 132-218 K202E): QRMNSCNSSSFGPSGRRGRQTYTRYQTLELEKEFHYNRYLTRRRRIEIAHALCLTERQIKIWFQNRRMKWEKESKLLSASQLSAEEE
Test [16] concerns the target HOXA7 (Homo sapiens, UniProt P31268 116-202, W177C).
Test [17] addresses HOXB6 (Homo sapiens, UniProt P17509 132-218).
Test [18] has as its target PRRX1 (Homo sapiens, UniProt P54821 80-166, F113S).
Test [19] has as its target PRRX1 (Homo sapiens, UniProt P54821 80-166).
Test [20] addresses VAX1 (Homo sapiens, UniProt Q5SQQ9 86-172).
Test [21] addresses VAX1 (Homo sapiens, UniProt Q5SQQ9 86-172, T142I).
Test [22] concerns the target VAX1 (Homo sapiens, UniProt Q5SQQ9 86-172, K157R).

Positions count from the first letter of the chain named.

Sequence of HOXC10 (Homo sapiens, UniProt Q9NYD6 254-340, K271E) (Q9NYD6 254-340 K271E): as the sequence (Q9NYD6 254-340) above, with K18E counted along it
Sequence of HOXA7 (Homo sapiens, UniProt P31268 116-202, W177C) (P31268 116-202 W177C): as the sequence (P31268 116-202) above, with W62C counted along it
Sequence of PRRX1 (Homo sapiens, UniProt P54821 80-166) (P54821 80-166): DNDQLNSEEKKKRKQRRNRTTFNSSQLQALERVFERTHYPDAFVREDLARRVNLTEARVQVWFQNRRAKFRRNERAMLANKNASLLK
Sequence of VAX1 (Homo sapiens, UniProt Q5SQQ9 86-172, K157R) (Q5SQQ9 86-172 K157R): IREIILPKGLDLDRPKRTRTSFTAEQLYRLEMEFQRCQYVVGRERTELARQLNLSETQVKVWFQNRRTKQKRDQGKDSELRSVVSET
Sequence of PRRX1 (Homo sapiens, UniProt P54821 80-166, F113S) (P54821 80-166 F113S): as the sequence (P54821 80-166) above, with F34S counted along it
Sequence of VAX1 (Homo sapiens, UniProt Q5SQQ9 86-172, T142I) (Q5SQQ9 86-172 T142I): as the sequence (Q5SQQ9 86-172 K157R) above, with T57I, R72K counted along it
Sequence of VAX1 (Homo sapiens, UniProt Q5SQQ9 86-172) (Q5SQQ9 86-172): as the sequence (Q5SQQ9 86-172 K157R) above, with R72K counted along it
Sequence of HOXB6 (Homo sapiens, UniProt P17509 132-218) (P17509 132-218): as the sequence (P17509 132-218 K202E) above, with E71K counted along it
Sequence of ALX1 (Homo sapiens, UniProt Q15699 118-204) (Q15699 118-204): as the sequence (Q15699 118-204 L144V) above, with V27L counted along it
Sequence of ALX3 (Homo sapiens, UniProt O95076 139-225, N203S) (O95076 139-225 N203S): as the sequence (O95076 139-225 N203Q) above, with Q65S counted along it

In the case of CGATTAAC, the binding signal with VENTX [1] was 11.4 upbm affinity estimate (log intensity, higher = more binding, comparable within an allelic series); with VENTX [2], 12.4 upbm affinity estimate (log intensity, higher = more binding, comparable within an allelic series); with VENTX [3], 11.3 upbm affinity estimate (log intensity, higher = more binding, comparable within an allelic series).

As to CTGGCGCA, the binding signal in the test with VENTX [1] is 8.11 upbm affinity estimate (log intensity, higher = more binding, comparable within an allelic series); in the test with VENTX [2], 8.09 upbm affinity estimate (log intensity, higher = more binding, comparable within an allelic series); in the test with HOXC10 [4], 9.99 upbm affinity estimate (log intensity, higher = more binding, comparable within an allelic series); with VENTX [3], 8.2 upbm affinity estimate (log intensity, higher = more binding, comparable within an allelic series); with ALX1 [5], 6.29 upbm affinity estimate (log intensity, higher = more binding, comparable within an allelic series); in the test with ALX3 [6], 7.76 upbm affinity estimate (log intensity, higher = more binding, comparable within an allelic series). Further, the binding signal in the test with ALX1 [7] is 6.21 upbm affinity estimate (log intensity, higher = more binding, comparable within an allelic series); in the test with HOXC10 [8], 10 upbm affinity estimate (log intensity, higher = more binding, comparable within an allelic series); in the test with ALX3 [9] it was 7.58 upbm affinity estimate (log intensity, higher = more binding, comparable within an allelic series); with ALX3 [10], 7.71 upbm affinity estimate (log intensity, higher = more binding, comparable within an allelic series); with ALX3 [11] it was 7.74 upbm affinity estimate (log intensity, higher = more binding, comparable within an allelic series); with ALX1 [12] it was 6.24 upbm affinity estimate (log intensity, higher = more binding, comparable within an allelic series). The binding signal with ALX3 [13] is 7.82 upbm affinity estimate (log intensity, higher = more binding, comparable within an allelic series).

As to GGCCATTA, the binding signal with VENTX [1] was 11.6 upbm affinity estimate (log intensity, higher = more binding, comparable within an allelic series); in the test with VENTX [2], 12.3 upbm affinity estimate (log intensity, higher = more binding, comparable within an allelic series); with HOXA7 [14] it was 11.2 upbm affinity estimate (log intensity, higher = more binding, comparable within an allelic series); in the test with VENTX [3] it was 11.4 upbm affinity estimate (log intensity, higher = more binding, comparable within an allelic series); with HOXB6 [15], 9.75 upbm affinity estimate (log intensity, higher = more binding, comparable within an allelic series); with HOXA7 [16], 8.67 upbm affinity estimate (log intensity, higher = more binding, comparable within an allelic series). The binding signal with HOXB6 [17] is 11.8 upbm affinity estimate (log intensity, higher = more binding, comparable within an allelic series).

Turning to GCCAACCC, the binding signal with VENTX [1] is 8.11 upbm affinity estimate (log intensity, higher = more binding, comparable within an allelic series); with VENTX [2] it was 7.96 upbm affinity estimate (log intensity, higher = more binding, comparable within an allelic series); in the test with PRRX1 [18], 9.36 upbm affinity estimate (log intensity, higher = more binding, comparable within an allelic series); in the test with VENTX [3], 8.24 upbm affinity estimate (log intensity, higher = more binding, comparable within an allelic series); in the test with PRRX1 [19] it was 9.21 upbm affinity estimate (log intensity, higher = more binding, comparable within an allelic series).

GAGTTCCC: the binding signal in the test with VENTX [1] was 8.1 upbm affinity estimate (log intensity, higher = more binding, comparable within an allelic series); with VENTX [2], 8.23 upbm affinity estimate (log intensity, higher = more binding, comparable within an allelic series); with HOXC10 [4], 9.93 upbm affinity estimate (log intensity, higher = more binding, comparable within an allelic series); with VENTX [3], 8.22 upbm affinity estimate (log intensity, higher = more binding, comparable within an allelic series); in the test with HOXC10 [8], 10 upbm affinity estimate (log intensity, higher = more binding, comparable within an allelic series).

Regarding CCCCTCAG, the binding signal with VENTX [1] was 8.25 upbm affinity estimate (log intensity, higher = more binding, comparable within an allelic series); with VENTX [2], 8.19 upbm affinity estimate (log intensity, higher = more binding, comparable within an allelic series); with HOXC10 [4] it was 10.1 upbm affinity estimate (log intensity, higher = more binding, comparable within an allelic series); with VENTX [3], 8.01 upbm affinity estimate (log intensity, higher = more binding, comparable within an allelic series); with HOXC10 [8], 10.1 upbm affinity estimate (log intensity, higher = more binding, comparable within an allelic series).

With CAGGGCCC, the binding signal with VENTX [1] was 8.07 upbm affinity estimate (log intensity, higher = more binding, comparable within an allelic series); with VENTX [2] it was 8.08 upbm affinity estimate (log intensity, higher = more binding, comparable within an allelic series); with HOXA7 [14], 8.32 upbm affinity estimate (log intensity, higher = more binding, comparable within an allelic series); in the test with VENTX [3] it was 7.87 upbm affinity estimate (log intensity, higher = more binding, comparable within an allelic series); with VAX1 [20], 7.03 upbm affinity estimate (log intensity, higher = more binding, comparable within an allelic series); with VAX1 [21] it was 7.1 upbm affinity estimate (log intensity, higher = more binding, comparable within an allelic series). Also, the binding signal in the test with HOXA7 [16] was 8.37 upbm affinity estimate (log intensity, higher = more binding, comparable within an allelic series); in the test with VAX1 [22] it was 6.99 upbm affinity estimate (log intensity, higher = more binding, comparable within an allelic series).
